According to PubChem BioAssay (NCI):
About 83,000 compounds went through this panel and 20% of them were active in at least one assay; those are over-represented in the sample as a whole.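 For each line, cells grew in 96-well plates with the test compound present at a single concentration for 48 hours.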 Activity calls are given as the source filed them.

These molecules were tested on SK-MEL-28 melanoma (assay: NCI-60 one-dose screen, 48 h (100 = growth as untreated, 0 = no growth, -100 = all killed)). Conditions: 10 µM unless noted.
Protocol: Growth inhibition of the SK-MEL-28 human tumor cell line is measured as a screen for anti-cancer activity. Cells are grown in 96 well plates and exposed to the test compound for 48 hours. Compounds are tested at a single concentration, which is 10^-5 M for most compounds. The reported endpoint is percent growth (GI% or GIPRCNT), where numbers from 0 - 100% represent growth inhibition, and numbers from -100% - 0 represent cell death. For example, a value of 40 represents 60% growth inhibition. A value of 0 means no net growth occurred over the course of the experiment. A value of -40 indicates 40% of cells at the beginning of the experiment died by the end of the experiment. A value of -100 means all cells are dead at the end of the experiment.
NCI-60 Human Tumor Cell Lines Screen was performed using the standard one-dose NCI protocol, which is described in more detail at https://dtp.cancer.gov/discovery_development/nci-60/default.htm.
Compounds with GIPRCNT values below 10 were considered active. Activity score was based on GIPRCNT using the following formula: […]
Score is 0 for GIPRCNT values of 100 or above, 50 for GIPRCNT values of 0, and 100 for GIPRCNT values of -100.

Q: With CC[C@H](C)[C@H](NC(=O)C12CC(NC(C)=O)(C1)C2)C(=O)N(C)[C@H](C[C@@H](OC(C)=O)c1nc(C(=O)N[C@@H](Cc2ccccc2)C[C@H](C)C(=O)OC)cs1)C(C)C as the molecule, how does the growth read?
A: 61% (inactive)

Q: How did the growth turn out when C=C1C[C@](OC)([C@H](O)C(=O)N[C@@H](OC)[C@@H]2C[C@@H](O)C(C)(C)[C@@H](C[C@@H](COC)OC)O2)O[C@H](C)[C@@H]1C was run?
A: -100% (active)

Q: Which growth does the source give for O=[N+]([O-])c1c(Br)sc(Br)c1[N+](=O)[O-] here?
A: 57.3% (inactive)

Q: For c1ccc(Nc2nc(-c3ccccc3)c[se]2)cc1, which growth is on record?
A: 98.8% (inactive)

Q: Which growth does the source give for CCOC(=O)CCC(NC(=O)C(Cc1ccc(N(CCCl)CCCl)cc1)NC=O)C(=O)OCC (stereo not given) here?
A: -29.9% (active)

Q: How did the growth turn out when CC[CH2][Sn]([Cl])([Cl])[CH2]CC was run?
A: 69.2% (inactive)

Q: For CCOP1(=O)CC(C)=C(Cl)C(P(=O)(OCC)OCC)C1 (stereo not given), which growth is on record?
A: 87.3% (inactive)

Q: How did the growth turn out when Fc1cccc(NCOOC2(OOCNc3cccc(F)c3)CCCCC2)c1 was run?
A: 109% (inactive)

Q: Which growth does the source give for O=Cc1cn(Cc2ccc(Cl)cc2)c2ccccc12 here?
A: 96.4% (inactive)

Q: [Cl][Hg][n]1c(-c2ccco2)nc2ccccc21 was tested. Which growth did it give?
A: 108% (inactive)

Q: For COc1cc2c(=O)n(C3CCCCCCC3)c3c4cc[nH]c4ncc3c2cc1OC, which growth is on record?
A: 85.5% (inactive)

Q: For NC(=O)CNc1ccc([As]=[As]c2ccc(NCC(N)=O)cc2)cc1 (stereo not given), which growth is on record?
A: 74.6% (inactive)

Q: With COc1ccc(-n2c(C)nc3cc(OC)c(OC)cc3c2=O)cc1OC as the molecule, how does the growth read?
A: 109% (inactive)

Q: For Cc1ccc(C(=O)NCCCOc2ccc(N)cc2Cl)cc1S(=O)(=O)F, which growth is on record?
A: 104% (inactive)

Q: With Cc1cc(N(CCCl)CCCl)ccc1C=Nc1ccc(-c2csc(Cc3ccccc3)n2)cc1 as the molecule, how does the growth read?
A: 90.5% (inactive)

Q: With Fc1ccc(C2=CCNCC2)cc1 as the molecule, how does the growth read?
A: 107% (inactive)

Q: With NC(=Nc1ccccc1)N[N+](=O)[O-] as the molecule, how does the growth read?
A: 105% (inactive)

Q: COC(=O)C12CC(NC(=O)c3csc([C@@H](C[C@H](C(C)C)N(C)C(=O)[C@@H](NC(=O)[C@H]4CCCCN4C)C(C)C)OC(C)=O)n3)(C1)C2 was tested. Which growth did it give?
A: 62.4% (inactive)

Q: For CN1CCC(O)(c2ccc(F)cc2)C(C(=O)c2ccc(F)cc2)C1 (stereo not given), which growth is on record?
A: 121% (inactive)

Q: COC(=O)N[C@H]1CCc2c(Br)c(OC)c(OC)c(OC)c2-c2ccc(SC)c(=O)cc21 was tested. Which growth did it give?
A: 66.9% (inactive)

Q: Which growth does the source give for O=C1OCC2=C1C(c1ccccc1)c1cc3c(cc1N2)OCO3 (stereo not given) here?
A: 64.2% (inactive)

Q: CN(C)CCCOc1ccc2c(c1)c(C(=O)C(=O)NCCO)cn2Cc1ccccc1 was tested. Which growth did it give?
A: 118% (inactive)

Q: How did the growth turn out when CCCCCCCC[N+](C)(CCCCCCCC)CCCCCCCC was run?
A: -100% (active)

Q: COc1ccc(/C=C/c2cc(OC)c(OC)c(OC)c2)cc1NC(=O)/C=C/c1ccc(F)cc1 was tested. Which growth did it give?
A: 47.2% (inactive)

Q: COc1cc2c(c(OC)c1OC)-c1ccc([O-])c(=O)cc1[C@@H](NC(C)=O)CC2.COc1cc2c(c(OC)c1OC)-c1ccc([O-])c(=O)cc1[C@@H](NC(C)=O)CC2.[Cu+2] was tested. Which growth did it give?
A: 48.5% (inactive)

Q: O=C1CN=C(c2ccc(Cl)cc2)c2sccc2N1 was tested. Which growth did it give?
A: 105% (inactive)

Q: For ClCCN(CCCl)c1ccc(-n2cnc3c(Cl)ncnc32)cc1, which growth is on record?
A: -10.5% (active)

Q: For CC(=O)Oc1ccccc1C(=O)NCCC[Se]C#N, which growth is on record?
A: 7.94% (active)

Q: C/C(CC(C)(C)N1CC1)=N\NC(=O)Nc1cccc2ccccc12 was tested. Which growth did it give?
A: 102% (inactive)

Q: CC(=O)O[C@@H]1CC[C@]2(C)[C@H]3CC[C@]4(C)C(=O)CC[C@H]4[C@@H]3C[C@@H]3SC(N)=N[C@@]32C1 was tested. Which growth did it give?
A: 72.2% (inactive)

Q: Which growth does the source give for COc1ccc(S(=O)(=O)N(Cc2ccc3c(c2)C=CC(C)(C)O3)c2ccccc2)cc1OC here?
A: 67.9% (inactive)

Q: O=C(O)C1C(C(=O)O)C2(Cl)C(Cl)=C(Cl)C1(Cl)C2(Cl)Cl.[Hg] (stereo not given) was tested. Which growth did it give?
A: 96.7% (inactive)

Q: For CN(CCCCN(C)CCOS(C)(=O)=O)CCOS(C)(=O)=O, which growth is on record?
A: 95.1% (inactive)

Q: How did the growth turn out when CCCC[C@H](NC(=O)[C@H]1CCCCN1C)C(=O)N(C)[C@H](C[C@@H](OC(C)=O)c1nc(C(=O)N[C@@H](Cc2ccccc2)C[C@H](C)C(=O)OCC)cs1)C(C)C was run?
A: 67.4% (inactive)

Q: How did the growth turn out when C=C1[C@@H](C)[C@H]2[C@H](Cc3ccccc3)NC(=O)[C@]23[C@@H](O)/C=C/[C@@](C)(O)C(=O)[C@@H](C)C/C=C/[C@H]3[C@@H]1O was run?
A: 67.1% (inactive)

Q: With C=CC[Se]C(=O)c1ccccc1OC(C)=O as the molecule, how does the growth read?
A: 4.12% (active)

Q: For CC(=O)Nc1ccc(NC(=O)c2ccc([As](O)O)cc2)cc1, which growth is on record?
A: 118% (inactive)

Q: For c1ccc(CSC(c2ccccc2)c2ccccc2)cc1, which growth is on record?
A: 143% (inactive)

Q: With CCOC(=O)N1CC1 as the molecule, how does the growth read?
A: 103% (inactive)

Q: For C=C1C(=O)O[C@H]2[C@H]1CC/C(COC(=O)C(=O)c1cn(Cc3ccccc3)c3ccccc13)=C\CC[C@@]1(C)O[C@@H]21, which growth is on record?
A: -47.1% (active)
